{
  "source": "PubChem BioAssay AID504832",
  "about": "(National Center for Advancing Translational Sciences (NCATS), 2011)",
  "note": "Screen size: about 310,000 compounds; about 18,000 (5.8%) were called active. Roughly 22% stayed inconclusive and do not appear here. The call rests on the fitted dose curve; in most records, active means well fitted inhibition curve with a large enough effect; inconclusive means small, poorly fitted or top-dose-only effect, or another doubt; inactive means no such curve, though single readings can be large or run the other way. Shown is part of a subset that was picked to be rich in actives. On the % scale 0 is the no-effect control and ±100 the full control effect; potency means the concentration at half of the fitted maximal effect.",
  "data": [
    {"experiment": "Primary qHTS for delayed death inhibitors of the malarial parasite plastid, 48 hour incubation", "details": "P. falciparum luciferase growth in erythrocytes; series mostly up to 28.7 µM; activity change, negative = inhibition: at the top concentration", "outline": "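Luminescence readout; reporter = integrated firefly luciferase in P. falciparum. RBC culture at 2% hematocrit, 0.1% parasitemia final, 37 C/5% CO2; decreased signal taken as growth inhibition.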", "values": [
      {"compound": "Cc1ccc(-c2nc(-c3ccncc3)no2)c(C)c1", "activity change, negative = inhibition": "18% (inactive)"},
      {"compound": "Cc1cc(C)nc(NS(=O)(=O)c2ccc(N3C(=O)C4CCCCC4C3=O)cc2)n1", "note": "(configuration not stated)", "activity change, negative = inhibition": "26.1% (inactive)"},
      {"compound": "COc1ccc(-c2c3c(=O)n(C)c(=O)n(C)c3cn2NC(C)=O)cc1", "activity change, negative = inhibition": "-2.03% (inactive)"},
      {"compound": "COc1ccc(NC(=O)c2cccc3c2C(=O)N(CC2CCCO2)C3)cc1OC", "note": "(configuration not stated)", "activity change, negative = inhibition": "-17.8% (inactive)"},
      {"compound": "CCN1CCN(C(=O)C2CCN(S(=O)(=O)c3cc(Cl)ccc3Cl)CC2)CC1", "activity change, negative = inhibition": "10.5% (inactive)"},
      {"compound": "O=S(=O)(O)Oc1c[nH]c2ccccc12", "Potency": "7.38 µM (active)"},
      {"compound": "CC(=O)C(C)n1cnc2scc(-c3ccc(C)cc3)c2c1=O", "note": "(configuration not stated)", "activity change, negative = inhibition": "-5.93% (inactive)"},
      {"compound": "Cc1cccc(-c2nc(CS(=O)CC(=O)NC(C)CCc3ccccc3)c(C)o2)c1", "note": "(configuration not stated)", "activity change, negative = inhibition": "21.3% (inactive)"},
      {"compound": "Cc1cccc(C)c1NC(=O)CSc1nc2c([nH]1)c(=O)n(C)c(=O)n2C", "activity change, negative = inhibition": "-6.97% (inactive)"},
      {"compound": "C=CCOc1cccc(CNn2cn[nH]c2=S)c1", "activity change, negative = inhibition": "1.4% (inactive)"},
      {"compound": "O=C(O)CSCC(=O)Nc1cccc(C(F)(F)F)c1", "activity change, negative = inhibition": "7.05% (inactive)"},
      {"compound": "Cc1[nH]c2ccccc2c1C(=O)C(C)Sc1nnc(C2CC2)o1", "note": "(configuration not stated)", "Potency": "3.7 µM (active)"},
      {"compound": "COCc1ccc(CN2CCC(Oc3ccc(C(=O)NCc4ccccn4)cc3)CC2)o1", "activity change, negative = inhibition": "-17.3% (inactive)"},
      {"compound": "CC(C)C(c1nnnn1C1CCCC1)N1CCN(c2ccccc2F)CC1", "note": "(configuration not stated)", "activity change, negative = inhibition": "8.47% (inactive)"},
      {"compound": "CC1=C(C(N)=O)C(c2ccc(Br)cc2)n2ncnc2N1", "note": "(configuration not stated)", "activity change, negative = inhibition": "5.11% [at 0.00184 µM] (inactive)"},
      {"compound": "O=C(CN(C(=O)c1nsc(Cl)c1Cl)c1cccc(F)c1)NC1CCCC1", "activity change, negative = inhibition": "2.6% (inactive)"},
      {"compound": "CC1C(=O)C(C)C(c2ccc(O)cc2)NC1c1ccc(O)cc1", "note": "(configuration not stated)", "Potency": "6.57 µM (active)"},
      {"compound": "N#C/C=C/N1CCN(Cc2ccc3c(c2)OCO3)CC1", "activity change, negative = inhibition": "12.1% (inactive)"},
      {"compound": "Cc1ccc2c(c1)N(CC(=O)N1CCOCC1)C(=O)CO2", "activity change, negative = inhibition": "17.2% (inactive)"},
      {"compound": "COc1ccc(CNC(=O)COC(=O)/C=C/c2ccc(S(=O)(=O)N3CCOCC3)cc2)cc1", "activity change, negative = inhibition": "2.73% (inactive)"},
      {"compound": "Cc1onc(-c2c(Cl)cccc2Cl)c1C(=O)NNC(=O)c1c(-c2c(Cl)cccc2Cl)noc1C", "Potency": "8.28 µM (active)"},
      {"compound": "CC1=C(C(=O)OC(C)(C)C)C(c2ccc(Br)cc2)NC(=O)N1CCCC(=O)O", "note": "(configuration not stated)", "activity change, negative = inhibition": "2.52% (inactive)"},
      {"compound": "COc1ccc(C(=O)C2CCCN(Cc3ccc4nonc4c3)C2)c(C)c1", "note": "(configuration not stated)", "activity change, negative = inhibition": "-14.3% (inactive)"},
      {"compound": "ClC(Cl)(Cl)c1ccccc1", "activity change, negative = inhibition": "4.79% (inactive)"},
      {"compound": "Cc1nn(-c2ccccc2)c2sc(C(=O)N(Cc3ccco3)C(C)C(=O)NC(C)(C)C)cc12", "note": "(configuration not stated)", "Potency": "11.7 µM (active)"},
      {"compound": "COc1cc(C(=O)NCC(=O)NCCSc2ccc(Br)cc2)cc(OC)c1OC", "activity change, negative = inhibition": "37.5% (inactive)"},
      {"compound": "COc1ccc(CCNC(=O)c2ccc3c(c2)NC(=O)C(N2CCOCC2)S3)cc1OC", "note": "(configuration not stated)", "activity change, negative = inhibition": "-14.3% (inactive)"},
      {"compound": "CCn1c(SCC(=O)NC2CC2)nnc1-c1ccncc1", "activity change, negative = inhibition": "-1.37% (inactive)"},
      {"compound": "CCCc1cc(=O)[nH]c(SCC(=O)N2C(C)CCCC2C)n1", "note": "(configuration not stated)", "activity change, negative = inhibition": "10.6% (inactive)"},
      {"compound": "COc1cccc(-c2coc3cc4oc(=O)c(CC(=O)O)c(C)c4cc23)c1", "activity change, negative = inhibition": "-6.56% (inactive)"},
      {"compound": "C[C@@H](NC(=O)[C@@H]1Cc2ccccc2CN1)C(=O)NC1CCCC1", "activity change, negative = inhibition": "-0.639% (inactive)"},
      {"compound": "COc1cc(NC(=O)c2cccnc2SC)cc(OC)c1", "activity change, negative = inhibition": "-7.95% (inactive)"},
      {"compound": "Cn1ccc(NC(=O)Nc2ccc(Cl)cc2)n1", "activity change, negative = inhibition": "50.8% (inactive)"},
      {"compound": "O=C1c2ccccc2C(=O)C1c1ccccc1F", "activity change, negative = inhibition": "8.55% (inactive)"},
      {"compound": "CCN(CC)c1ccc([N+](=O)[O-])cc1C(=O)O", "activity change, negative = inhibition": "-8.48% (inactive)"},
      {"compound": "OC(COc1ccccc1)Cn1cc(Br)cn1", "note": "(configuration not stated)", "activity change, negative = inhibition": "21.9% (inactive)"},
      {"compound": "CC(OC(=O)c1ccccc1NCCO)C(=O)Nc1ccnn1C(C)C", "note": "(configuration not stated)", "activity change, negative = inhibition": "-26.5% (inactive)"},
      {"compound": "O=C(NCCS(=O)(=O)NCc1ccc(F)cc1)c1ccccc1", "activity change, negative = inhibition": "-2.15% (inactive)"},
      {"compound": "CCN(CC)CCNC(=O)c1ccc(NC(=O)c2cc(-c3ccncc3)nc3ccccc23)cc1", "Potency": "0.828 µM (active)"},
      {"compound": "CCn1cc(C(=O)N[C@@H](C)C(=O)NCCO)c(=O)c2cc3c(cc21)OCO3", "activity change, negative = inhibition": "20.8% (inactive)"},
      {"compound": "COC(=O)C1(C)NC(c2ccccc2OC)C2C(=O)N(c3ccccc3)C(=O)C21", "note": "(configuration not stated)", "activity change, negative = inhibition": "-7.51% (inactive)"},
      {"compound": "CCOc1cc(C(C(=O)NCC2CCCO2)N(C(=O)Cn2nnc3ccccc32)c2cccc(OC)c2)ccc1O", "note": "(configuration not stated)", "activity change, negative = inhibition": "-23.6% (inactive)"},
      {"compound": "CCCn1nc(NS(=O)(=O)c2ccccc2)c2cc3cc(C)ccc3nc21", "activity change, negative = inhibition": "8.29% (inactive)"},
      {"compound": "O=C(CCN1C(=O)C2C3CCC(C3)C2C1=O)Nc1ccc(Cl)cc1Cl", "note": "(configuration not stated)", "activity change, negative = inhibition": "4.37% (inactive)"},
      {"compound": "Cc1c(CCC(=O)N[C@@H](CC(C)C)C(=O)O)c(=O)oc2c(C)c3oc4c(c3cc12)CCCC4", "Potency": "2.33 µM (active)"},
      {"compound": "COc1ccccc1CNS(=O)(=O)c1c(C)[nH]c(C)c1C(=O)N1CCCCC1", "activity change, negative = inhibition": "3.9% (inactive)"},
      {"compound": "O=S1(=O)CCO[C@H]2Cc3ccccc3[C@H]2N1Cc1ccccc1", "activity change, negative = inhibition": "0.289% (inactive)"},
      {"compound": "COc1ccc2[nH]c(C)c(CCN(Cc3cccs3)C(=S)Nc3ccccc3OC)c2c1", "Potency": "11.7 µM (active)"},
      {"compound": "O=C(NCCCn1ccnc1)/C(=C\\c1ccccc1F)NC(=O)c1ccccc1", "activity change, negative = inhibition": "13.2% (inactive)"},
      {"compound": "CCOc1ccc(S(=O)(=O)N2CCN(C(=S)NCC3CCCO3)CC2)cc1", "note": "(configuration not stated)", "Potency": "5.22 µM (active)"},
      {"compound": "COCCCn1c(SCC(=O)NC2CCCC2)nnc1-c1ccccc1", "activity change, negative = inhibition": "0.923% (inactive)"},
      {"compound": "Cc1ccc(S(=O)(=O)N(CC(=O)NCc2ccco2)c2ccccc2C)cc1", "activity change, negative = inhibition": "-27.1% (inactive)"}
    ]}
  ]
}
